{"source": "PubChem BioAssay (NCI)", "note": "Compounds without any hit were thinned out: in the full panel of roughly 83,000, 20% have a hit.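 Interpretation: 100, growth as untreated; towards 0, rising growth inhibition; 0, no net growth; 0 to -100, cell death. Compounds scoring below 10 were considered active.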 Unmarked numbers belong to inactive results. Calls of active or inactive are those of the source.", "data": [{"system": "HL-60(TB) leukemia", "assay": "NCI-60 one-dose screen, 48 h (100 = growth as untreated, 0 = no growth, -100 = all killed)", "details": "10 µM unless noted", "values": [{"smiles": "C=CCNC(=O)Cc1c(-c2ccc(OC)cc2)oc2c(OC)c3c(c(OC)c12)OCO3", "growth": "102%"}, {"smiles": "CC(=O)C1C(=O)C(=O)N(c2ccc(Cl)c(Cl)c2)C1=O", "note": "(stereo not drawn)", "growth": "98.6%"}, {"smiles": "O=C1NC(=O)/C(=C/c2c(-c3ccccc3)nc3sc(COc4ccccc4)nn23)S1", "growth": "91.1%"}, {"smiles": "COc1cccc(-c2nc3occn3c2-c2ccnc(NCCNS(=O)(=O)c3ccc(C(F)(F)F)cc3)n2)c1", "growth": "116%"}, {"smiles": "Cc1ccc(C(=O)Nc2ccc(CN3CCN(C)CC3)c(C(F)(F)F)c2)cc1C#Cc1cnc(N)c2ccccc12", "growth": "-37.9% (active)"}, {"smiles": "COc1cc2cc(Oc3ccc(NC(=O)Nc4cccc(C(F)(F)F)c4)cc3)c(C)nc2cc1OCCN1CCCCC1", "growth": "-51.9% (active)"}, {"smiles": "Cc1cc(O)c(C2=NN(c3ccc(S(N)(=O)=O)cc3)C(/C=C/c3ccccc3)C2)cc1Cl", "note": "(stereo not drawn)", "growth": "89.7%"}, {"smiles": "C#C[C@H](O)/C=C/CCCCCCC#C[C@H](O)CC[C@@H](O)C#CCCCCCC/C=C/[C@@H](O)C#C", "growth": "-70.8% (active)"}, {"smiles": "C[C@]12CC[C@@H]3c4ccc(O)c([N+](=O)[O-])c4CC[C@H]3[C@@H]1CC[C@@H]2NS(=O)(=O)c1cccc(Br)c1", "growth": "-5.66% (active)"}, {"smiles": "CN(C)CC1CCC(CN(C)C)C1=O", "note": "(stereo not drawn)", "growth": "84.2%"}, {"smiles": "COC(=O)CCCCN=Cc1c(O)c(O)c(C(C)C)c2cc(C)c(-c3c(C)cc4c(C(C)C)c(O)c(O)c(C=NCCCCC(=O)OC)c4c3O)c(O)c12", "growth": "10.9%"}, {"smiles": "C=C1C(=O)O[C@H]2[C@H]1CC/C(COC(=O)C(=O)c1cn(C)c3ccc(OC)cc13)=C\\CC[C@@]1(C)O[C@@H]21", "growth": "-38.7% (active)"}, {"smiles": "Nc1c(Cl)cc2c(c1Br)C(=O)c1ccccc1C2=O", "growth": "70.7%"}, {"smiles": "NC(=O)c1cccc(N2Cc3ccccc3OC3=C2C(=O)c2c(O)ccc(O)c2C3=O)c1", "growth": "-46.3% (active)"}, {"smiles": "COc1ccc(-c2cc3cnc4ccccc4c3oc2=O)cc1", "growth": "94.2%"}, {"smiles": "CCOC(=O)C(=O)C=P(c1ccccc1)(c1ccccc1)c1ccccc1", "growth": "103%"}, {"smiles": "CC(=O)O[C@]1(C(C)=O)CCC2C3C[C@H](C)C4=CC(=O)CC[C@]4(C)C3CC[C@@]21C", "note": "(stereo partly drawn)", "growth": "87.4%"}, {"smiles": "O=C1CSC(c2ccccc2O)N1c1nnc(Cn2ccnc2)o1", "note": "(stereo not drawn)", "growth": "24.9%"}, {"smiles": "Cc1cc(C)cc(Nc2ccc([N+](=O)[O-])c(NCCN3CCOCC3)n2)c1", "growth": "-13.9% (active)"}, {"smiles": "O=C(O)c1cccc2c1-c1ccccc1C2=O", "growth": "106%"}, {"smiles": "Cc1cc(=O)oc2cc(Oc3nc(-c4ccccc4)cn4c(-c5ccccc5)cnc34)ccc12", "growth": "85.2%"}, {"smiles": "CCN(CC)CCN1C(=O)c2c(c(C)c3c(oc4cc(OC)ccc43)c2C)C1=O", "growth": "85.8%"}, {"smiles": "CCCCCCNc1nc(NCCCCCC)c2[nH]c(NCCCCCC)nc2n1", "growth": "-60.2% (active)"}]}]}
